Experimental data published in PubChem BioAssay AID1159580 (chemical genetic matrix, 2015).
Several values for one entry are separate records, joined by “and”; a condition that tells them apart may be missing. Equal entries are not always repeated. Hit rate of the full screen: of about 5,500 compounds, about 2,000 (36%) were called active. Another 18% or so got no clear call; they are omitted. No stated cut-off is given here; in the data, active means normalized growth mostly below about 0.91 (no sharp cut-off); inconclusive means no clear call, values can overlap the other calls; inactive means mostly above about 0.92. The list shows a part of the results.

Assay: chemical genetic growth profiling, strain panel (AID 1159580);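 further: tested at 20 µM; growth read once vehicle control cultures reached saturation at 30 °C; 1 = growth at the plate median or of vehicle wells; lower values mean less growth of the strain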
Settings: S. cerevisiae deletion strains, growth OD

Measured: normalized growth

COc1ccc(Cl)cc1C(=O)NCCc1ccc(S(=O)(=O)NC(=O)NC2CCCCC2)cc1
inactive: locus YAL013W, strain DEP1, hits give low values 0.982 | locus YAL021C, strain ccr4, hits give low values 1.01 | locus YAL026C, strain drs2, hits give low values 1 | locus YAL030W, strain snc1, hits give low values 1 | locus YAL040C, strain CLN3, hits give low values 0.984 | locus YBL061C, strain skt5, hits give low values 1 | locus YBR009C, strain hhf1, hits give low values 0.993 | locus YBR021W, strain FUR4, hits give low values 1.03 | locus YBR023C, strain chs3, hits give low values 1 | locus YBR171W, strain sec66, hits give low values 1.01 | locus YBR229C, strain ROT2, hits give low values 0.956 | locus YBR231C, strain swc5, hits give low values 0.997 | locus YBR279W, strain paf1, hits give low values 1.01 | locus YCL011C, strain gbp2, hits give low values 1.01 | locus YCL016C, strain dcc1, hits give low values 0.992 | locus YCL029C, strain bik1, hits give low values 0.99 | locus YCL061C, strain MRC1 (second series), hits give low values 1 | locus YCL061C, strain MRC1, hits give low values 1 | locus YCL069W, strain vba3, hits give low values 1 | locus YCR088W, strain abp1, hits give low values 1.01 | locus YDL005C, strain med2, hits give low values 1.01 | locus YDL035C, strain GPR1, hits give low values 0.973 | locus YDL040C, strain nat1, hits give low values 1 | locus YDL074C, strain BRE1, hits give low values 0.909 | locus YDL101C, strain DUN1, hits give low values 0.978 | locus YDL134C, strain PPH21, hits give low values 0.976 | locus YDL185W, strain tfp1, hits give low values 0.959 | locus YDL192W, strain arf1, hits give low values 0.997 | locus YDR001C, strain nth1, hits give low values 1 | locus YDR069C, strain doa4, hits give low values 1.01 | locus YDR101C, strain arx1, hits give low values 1.01 | locus YDR137W, strain rgp1, hits give low values 0.973 | locus YDR150W, strain NUM1, hits give low values 0.971 | locus YDR159W, strain sac3, hits give low values 1.01 | locus YDR162C, strain NBP2, hits give low values 0.903 | locus YDR195W, strain ref2 0.927 | locus YDR297W, strain sur2, hits give low values 1 | locus YDR318W, strain mcm21, hits give low values 1.02 | locus YDR334W, strain swr1, hits give low values 0.993 | locus YDR335W, strain msn5, hits give low values 1.01 | locus YDR363W, strain ESC2, hits give low values 0.968 | locus YDR388W, hits give low values 0.995 | locus YDR392W, strain spt3, hits give low values 0.918 | locus YDR502C, strain sam2, hits give low values 0.989 | locus YEL003W, strain gim4, hits give low values 0.997 | locus YEL037C, strain rad23, hits give low values 1 | locus YEL061C, strain CIN8 (second series), hits give low values 0.996 | locus YEL061C, strain CIN8, hits give low values 0.984 | locus YER002W, strain NOP16, hits give low values 1.02 | locus YER015W, strain faa2, hits give low values 1 | locus YER016W, strain bim1, hits give low values 1 | locus YER110C, hits give low values 0.999 | locus YER111C, strain swi4, hits give low values 1 | locus YER155C, strain BEM2 (second series), hits give low values 0.996 | locus YER155C, strain BEM2, hits give low values 0.994 | locus YER167W, strain BCK2, hits give low values 1.01 | locus YFR010W, strain ubp6, hits give low values 1.01 | locus YGL078C, strain dbp3, hits give low values 0.979 | locus YGL086W, strain mad1, hits give low values 1.02 | locus YGL167C, strain pmr1, hits give low values 1 | locus YGL173C, strain kem1, hits give low values 1 | locus YGL227W, strain vid30, hits give low values 0.998 | locus YGL240W, strain doc1, hits give low values 0.994 | locus YGL248W, strain PDE1, hits give low values 0.973 | locus YGL253W, strain hxk2, hits give low values 1 | locus YGR078C, strain PAC10, hits give low values 0.958 | locus YGR135W, strain pre9, hits give low values 0.979 | locus YGR229C, strain SMI1, hits give low values 0.954 and 0.937 | locus YGR252W, strain gcn5, hits give low values 1.12 | locus YHR013C, strain ard1, hits give low values 0.969 | locus YHR027C, strain rpn1, hits give low values 1.01 | locus YHR030C, strain SLT2, hits give low values 1 and 0.996 | locus YHR079C, strain IRE1 (second series), hits give low values 1.01 | locus YHR079C, strain IRE1, hits give low values 0.993 | locus YHR094C, strain hxt1, hits give low values 0.996 | locus YHR129C, strain ARP1, hits give low values 0.993 | locus YHR142W, strain chs7, hits give low values 1.01 | locus YHR200W, strain rpn10, hits give low values 1.01 | locus YIL066C, strain RNR3, hits give low values 0.962 | locus YIL073C, strain SPO22, hits give low values 1.06 | locus YIL125W, strain kgd1, hits give low values 0.998 | locus YIR030C, strain dcg1, hits give low values 1.01 | locus YJL092W, strain hpr5, hits give low values 1 | locus YJL095W, strain BCK1 (second series), hits give low values 0.997 | locus YJL095W, strain BCK1, hits give low values 0.963 and 0.978 | locus YJL115W, strain asf1, hits give low values 1 | locus YJL129C, strain trk1, hits give low values 0.994 | locus YJL134W, strain LCB3, hits give low values 0.993 | locus YJL154C, strain vps35, hits give low values 0.996 | locus YJL164C, strain tpk1, hits give low values 0.995 | locus YJL166W, strain qcr8, hits give low values 1.01 | locus YJL168C, strain set2, hits give low values 0.998 | locus YJL187C, strain SWE1 (second series), hits give low values 0.943 | locus YJL187C, strain SWE1, hits give low values 1.01 | locus YJR043C, strain POL32, hits give low values 1.03 | locus YJR066W, strain TOR1, hits give low values 0.934
